Screens (PubChem)
Dicer processing: human Dicer pre-microRNA cleavage inhibition | Q9UPY3 | cat-ELCCA pre-miR-21 Dicer processing, chemiluminescence; stronger effect = higher value | z-score at 25 µM | actives 6% (n = 47,000); in the data active = z-score above about 3, passing the limit was not always enough;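 also: plate controls were vehicle for no effect and no enzyme for full effect; higher signal means more uncleaved substrate so more Dicer inhibition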
Target sequence (Q9UPY3 whole entry, looked up): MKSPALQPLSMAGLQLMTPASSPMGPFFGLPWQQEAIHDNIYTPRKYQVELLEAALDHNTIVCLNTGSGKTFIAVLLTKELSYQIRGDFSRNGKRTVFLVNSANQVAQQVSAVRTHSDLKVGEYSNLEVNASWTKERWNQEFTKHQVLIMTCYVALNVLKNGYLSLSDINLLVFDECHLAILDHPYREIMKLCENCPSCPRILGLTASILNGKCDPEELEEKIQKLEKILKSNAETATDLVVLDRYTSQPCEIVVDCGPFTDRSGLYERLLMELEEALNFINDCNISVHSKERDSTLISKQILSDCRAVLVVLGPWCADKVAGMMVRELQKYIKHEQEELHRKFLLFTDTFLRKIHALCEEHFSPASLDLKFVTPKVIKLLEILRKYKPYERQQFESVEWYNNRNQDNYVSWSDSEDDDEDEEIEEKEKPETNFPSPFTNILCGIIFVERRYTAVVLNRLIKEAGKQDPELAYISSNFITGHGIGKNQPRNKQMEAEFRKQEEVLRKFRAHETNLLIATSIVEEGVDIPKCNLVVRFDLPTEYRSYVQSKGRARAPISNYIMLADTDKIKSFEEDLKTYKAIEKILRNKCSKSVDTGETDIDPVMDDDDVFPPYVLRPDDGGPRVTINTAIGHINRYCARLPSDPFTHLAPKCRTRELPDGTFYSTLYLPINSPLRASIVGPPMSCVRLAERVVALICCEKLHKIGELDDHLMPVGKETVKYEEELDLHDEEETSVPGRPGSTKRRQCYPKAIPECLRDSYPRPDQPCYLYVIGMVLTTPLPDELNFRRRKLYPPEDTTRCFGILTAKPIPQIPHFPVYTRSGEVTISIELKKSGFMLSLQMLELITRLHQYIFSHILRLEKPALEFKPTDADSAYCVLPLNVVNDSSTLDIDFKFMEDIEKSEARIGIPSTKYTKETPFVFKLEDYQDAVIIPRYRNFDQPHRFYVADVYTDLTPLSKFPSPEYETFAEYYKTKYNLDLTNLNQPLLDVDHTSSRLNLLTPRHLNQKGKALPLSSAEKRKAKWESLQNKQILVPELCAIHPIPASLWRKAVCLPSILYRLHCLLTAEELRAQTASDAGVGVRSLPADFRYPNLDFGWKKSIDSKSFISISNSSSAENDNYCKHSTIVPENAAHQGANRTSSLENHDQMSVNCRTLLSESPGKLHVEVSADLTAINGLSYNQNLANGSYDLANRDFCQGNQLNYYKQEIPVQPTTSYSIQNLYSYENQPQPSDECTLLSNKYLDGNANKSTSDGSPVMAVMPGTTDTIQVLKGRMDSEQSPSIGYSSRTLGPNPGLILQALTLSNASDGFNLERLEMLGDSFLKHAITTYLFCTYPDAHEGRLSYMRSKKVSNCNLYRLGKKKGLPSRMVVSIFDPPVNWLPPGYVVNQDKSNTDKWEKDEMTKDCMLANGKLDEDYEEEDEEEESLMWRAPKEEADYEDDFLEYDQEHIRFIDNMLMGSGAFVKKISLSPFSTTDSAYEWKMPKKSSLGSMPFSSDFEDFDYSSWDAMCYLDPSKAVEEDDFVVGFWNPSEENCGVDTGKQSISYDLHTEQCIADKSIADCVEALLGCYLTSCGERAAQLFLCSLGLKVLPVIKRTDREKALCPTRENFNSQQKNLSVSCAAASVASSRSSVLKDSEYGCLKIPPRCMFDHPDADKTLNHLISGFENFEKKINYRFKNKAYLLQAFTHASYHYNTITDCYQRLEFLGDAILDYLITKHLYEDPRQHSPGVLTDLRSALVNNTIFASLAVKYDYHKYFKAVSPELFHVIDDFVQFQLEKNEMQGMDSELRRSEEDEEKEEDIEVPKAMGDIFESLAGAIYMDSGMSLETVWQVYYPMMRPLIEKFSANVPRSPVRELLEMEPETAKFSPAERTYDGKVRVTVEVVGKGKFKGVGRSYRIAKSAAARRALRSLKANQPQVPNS
Active calls of the source: *. This is one part of a sample in which hits are shown more often than they occur.

SMILES | Dicer processing
COc1ccc(O)c(C2=NN3C(C2)c2ccccc2OC3c2cc(OC)ccc2OC)c1 (stereo unspecified) | 1.7
Cc1cc2n(n1)C(c1sccc1C)Nc1c(C)cccc1-2 (stereo unspecified) | 0.5
Cc1cccc(C2Nc3ccccc3NC3=C2C(=O)CC(c2ccccc2)C3)c1 (stereo unspecified) | 1.3
Cc1nc(-c2cccnc2)nc(N2CCCN(c3ncc(C(F)(F)F)cc3Cl)CC2)c1Cl | -1.4
COc1ccc(Cl)cc1NC(C)=O | 0.03
CCOC(=O)CCC(=O)Nc1sc2c(c1C(=O)OCC)CCCC2 | 1.5
CC1=C(C(=O)OCCOC(C)C)C(c2cccs2)C2=C(CC(c3cccs3)CC2=O)N1 (stereo unspecified) | 4.1*
Cc1ccc(-c2cnc(NCc3cc(Br)ccc3F)n2C)cc1 | 3.6
C=CCOc1ccc(C(Nc2ccccn2)c2ccc3ccc(C)nc3c2O)cc1 (stereo unspecified) | 0.31
Cc1ccc(Sc2ncc(C(=O)OCc3ccc(Cl)cc3)c(C(F)(F)F)n2)cc1 | -2.6
COC(=O)C1=NNC2C(=O)N(c3cccc(C)c3)C(=O)C12 (stereo unspecified) | 1.3
O=C(NC(Cc1c[nH]c2ccccc12)C(=O)NC1CCCCC1)Oc1ccccc1 (stereo unspecified) | 2
C=CCn1c2ccccc2c2nnc(SCC(=O)Nc3ncc([N+](=O)[O-])s3)nc21 | 0.77
CCN(CC)CCCNS(=O)(=O)c1c(C)c(C)c(C)c(C)c1C | 2.4
COc1ccc(C2CC(=O)C3=C(C2)NC(C)=C(C#N)C3c2ccc(Br)cc2)cc1 (stereo unspecified) | 0.83
Cc1ccc(NC(=S)NN=C2CCCCCC2)c(C)c1 | 0.68
CCN(CC)CCNc1nc(C)nc2c1sc1nc3c(cc12)COC(C)(C)C3 | 0.01
CCOC(=O)Oc1ccc2c(=O)c(Oc3ccc(C(C)(C)C)cc3)coc2c1 | 1.5
O=C1C(=O)N(CCCn2ccnc2)C(c2ccncc2)/C1=C(\O)c1ccccc1 (stereo unspecified) | 2.4
Cc1cc(C)c(S(=O)(=O)Nc2ccc(O)cc2)c(C)c1 | 1.4
CCOC(=O)NC(=O)c1cn(Cc2cccs2)c(=O)n(C)c1=O | -1.1
COc1ccc(C2CC(=O)C3=C(C2)NC(C)=C(C(=O)OCC(C)C)C3c2ccc(F)cc2)cc1 (stereo unspecified) | 5.2
CCCCOC(=O)Nc1nc2ccc(S(C)(=O)=O)cc2s1 | 4.8*
Cc1cc(C)c2c(c1)-c1cc(C)nn1C(c1cccc(O)c1O)N2 (stereo unspecified) | 30*
Cn1c(=O)c2cn(C(C)(C)C)cc2n(C)c1=O | 0.48
SMILES | Dicer processing
COc1ccc(Oc2ccc([N+](=O)[O-])cc2C(=O)NNC(=O)c2ccc(Cl)cc2Cl)cc1 | 4.8*
Cc1ccc(-c2cc(=O)[nH]c(Nc3nc(C)c4ccccc4n3)n2)cc1 | -1.2
CSc1nnc2c(n1)OC(c1ccc(O)c(O)c1)Nc1ccccc1-2 (stereo unspecified) | 4.4*
O=C(Nc1ccc(OC(F)(F)F)cc1)N1CCN(c2ccc([N+](=O)[O-])cn2)CC1 | -0.92
CC(=O)OC[C@H](OC(C)=O)[C@H](OC(C)=O)C12COC(=O)C(N1C(C)=O)C(C)(C)S2 (stereo partly specified) | -1.1
COc1ccc(OC)c(CNc2nc3ccccc3n2CCN2CCCCC2)c1 | 3.8*
COC(=O)/C=C(\Nc1ccsc1C(=O)OC)C(=O)OC | -0.76
O=C(CCN(Cc1ccco1)S(=O)(=O)c1ccc(Cl)cc1)NNC(=O)c1ccc(Cl)cc1 | 0.5
COc1ccc(/C=C/c2nc(-c3ccncc3)no2)cc1OC | 1.4
COc1cccc(C2/C(=C(\O)c3ccc(Br)cc3)C(=O)C(=O)N2CCCn2ccnc2)c1 (stereo unspecified) | -0.33
COCCNC(=O)c1cc2sc3ccccc3c2s1 | 3.9*
Clc1ccc(/C=N/Nc2nc(-c3cc(-c4ccccc4)no3)cs2)cc1 | -2.3
Cn1c(Oc2ccc(F)cc2)nc2c1c(=O)n(Cc1ccccc1)c(=O)n2C | 0.4
Cc1ccc(N=Cc2c(C)[nH]n(-c3ccccc3)c2=S)c(C)c1 | -3.9
CC(C)c1ccc(C2C(C(=O)c3cccs3)=C(O)C(=O)N2CCCN2CCOCC2)cc1 (stereo unspecified) | 1.3
COc1ccc(C(=O)Oc2cccc3cccnc23)cc1Cl | 4.4*
Cc1cc(NS(=O)(=O)c2cc(Cl)cc(Cl)c2)no1 | -1.8
Cc1ccc2oc(-c3cc(Br)ccc3O)c(O)c(=O)c2c1 | 5.3*
CC12N=NCC1C(=O)N(c1ccccc1F)C2=O (stereo unspecified) | 1.7
O=c1cc(-c2ccccc2)nc2cc(-c3cccs3)[nH]n12 | 3.1*
Cc1ccc(C2Nn3c(C)nnc3SC2C(=O)Nc2ccc(Br)cc2C)cc1 (stereo unspecified) | 1.3
c1cnc2sc(-n3cccc3)nc2c1 | 0.85
CCOc1ccc(S(=O)(=O)Nc2c(C)n(C)n(-c3ccccc3)c2=O)cc1 | 0.71
O=C(COC(=O)c1ccc(F)c(Cl)c1)c1ccc(Cl)cc1 | 0.91
CCOC(=O)c1c(C)nsc1NN=C(C#N)C(=O)C(C)(C)C | 0.5
SMILES | Dicer processing
CCN1C(=O)C2(/C(=C(/O)c3ccc4c(c3)CC(C)O4)C(=O)C(=O)N2CCCN(C)C)c2ccccc21 (stereo unspecified) | 4.3*
O=C(NCc1ccc(Cl)cc1)c1nn2c(C(F)(F)F)cc(-c3ccco3)nc2c1Cl | 4.2*
CO/N=C(\C(=O)Oc1c(Cl)c(Cl)c(Cl)c(Cl)c1Cl)c1ccco1 | 0.75
CCOC(=O)Cn1cnc2sc3c(c2c1=O)CCC(C)C3 (stereo unspecified) | -1.2
CCOC(=O)c1c(C)n(-c2ccccc2)c2cc(Br)c(O)cc12 | 3.7*
Cc1c(Cl)cccc1NC(=S)N1C(C)CCCC1C (stereo unspecified) | -0.76
O=C1CC(NC2CCN(c3ncc(Cl)cc3Cl)CC2)C(=O)N1c1ccc(F)cc1 (stereo unspecified) | -0.06
Cc1ccc(CSc2nnc3c(n2)[nH]c2ccc(Br)cc23)cc1 | -0.38
COc1ccc(OCc2nnc(NC(=O)Nc3ccc(F)cc3)s2)cc1 | 1.9
CC(=O)Nc1cc(C)c(NS(=O)(=O)c2ccc(C)cc2)c(C)c1 | -1.1
CCSCCOC(=O)C1=C(C)NC2=C(C(=O)CC(c3ccc(OC)cc3)C2)C1c1cccc(O)c1 (stereo unspecified) | 1.1
CC(C)C12CN3CC(C(C)C)(CN(C1)C3c1ccc(O)cc1O)C2=O (stereo unspecified) | 5.7*
COc1ccc(CCN2C(=O)CSC2=Nc2ccc(Cl)cc2C)cc1OC | 2.3
CC(C)(C)NC1C=C(c2ccccc2)Sc2nc(-c3ccccc3)cn21 (stereo unspecified) | 0.61
CSC/C(N)=N/S(=O)(=O)c1ccc(Cl)cc1 | 0.22
O=C(CSc1n[nH]c(=O)n1Cc1ccco1)c1csc2ccccc12 | -0.55
CC(C)CCSc1nnc2[nH]c(=O)cc(N)n12 | 3.4*
Cn1c(=O)c2c(nc(N3CCC(C(N)=O)CC3)n2Cc2ccccc2Cl)n(C)c1=O | -0.81
O=C1c2ccccc2OC(c2ccccc2)C12N=NCC2c1ccc(Cl)cc1Cl (stereo unspecified) | -1.2
N#Cc1c(OCC(F)(F)F)ccc(S(=O)(=O)Oc2ccc([N+](=O)[O-])cc2)c1OCC(F)(F)F | -0.54
O=C(O)CCCNC1=NCCS1 | -1.5
COc1cccc(CN2CCN(Cc3ccccc3Br)CC2)c1OC | 1.4
COc1ccc(Nc2nc(N)nc(CSc3ncccn3)n2)cc1 | 1.2
CSc1ccc(C2C(C(=O)OCC3CCCO3)=C(C)NC3=C2C(=O)CCC3)cc1 (stereo unspecified) | -5
Cc1c(C)c(C)c(S(=O)(=O)Oc2cc(Cl)cc(Cl)c2)c(C)c1C | -0.02
SMILES | Dicer processing
S=c1[nH]c(=S)c2c3c(sc2[nH]1)CN(Cc1ccccc1)CC3 | 1.8
O=C(CN1c2ccccc2Sc2ccccc21)NNC(=S)Nc1ccccc1 | 5.2*
COC(=O)c1sc2cc(-c3ccc(F)cc3)sc2c1C | 3.8*
C=CCSc1nnnn1-c1ccc(OC(=O)C=C(C)C)cc1 | -0.89
COc1cc(C2C(C(=O)OC3CCCCC3)=C(C)NC3=C2C(=O)CC(C)(C)C3)ccc1O (stereo unspecified) | 0.6
CSc1nnc2c(n1)OC(c1ccc(OCC(=O)O)cc1)Nc1ccccc1-2 (stereo unspecified) | 0.76
CC(=O)c1ccc(N2CCN(S(=O)(=O)c3ccc(S(=O)(=O)c4ccccc4)s3)CC2)cc1 | -0.13
Cc1nc(N2CCN(c3ccccn3)CC2)nc2c1C(=O)CC(c1ccc(Cl)cc1)C2 (stereo unspecified) | -0.26
COc1ccc(C2c3c(oc4ccccc4c3=O)C(=O)N2c2nnc(C(C)C)s2)cc1 (stereo unspecified) | -0.48
COCCOC(=O)c1c(C)oc2ccc(OC(=O)C(C)(C)C)cc12 | 7.3
Nc1ccc(SC(C[N+](=O)[O-])c2ccccc2C(F)(F)F)cc1 (stereo unspecified) | -9.4
CCC1SC2=NC(C)=C(C(=O)OC)C(c3ccc(OC)cc3)N2C1=O (stereo unspecified) | -0.81
N#Cc1cccc2c1-c1ccccc1C2=O | -1.3
COc1cccc(C(=O)CC2(O)C(=O)N(CCc3ccccc3)c3ccc(Br)cc32)c1 (stereo unspecified) | 5.8
CC1(C)CC(OC(=O)CCCCC(=O)OC2CC(C)(C)NC(C)(C)C2)CC(C)(C)N1 | -0.77
